# Among all 110,000 compounds or so, about 420 (0.38%) were called active. No stated cut-off is given here; in the data, active means inhibition above about 30% (passing the limit was not always enough); inconclusive means no clear call, values can overlap the other calls. The list comes from a sample in which actives are over-represented; it also holds similar structures and randomly drawn compounds.
# Test system: RmlC (dTDP-4-dehydrorhamnose 3,5-epimerase) and RmlD (dTDP-4-dehydrorhamnose reductase), coupled enzyme assay
# Experiment: RmlC and RmlD coupled enzyme inhibitors, primary screen, biochemical, 384-well, compound mixtures, retest (AID 1532)
# Details: 384-well mixture HTS, at 5.5 µM, stronger effect = higher value
# [1] = measured here: mean retest inhibition
smiles,measurement,setting,value
CCc1nnc(SCc2cccc(F)c2)nc1CC,inhibition,,-1.83% (inactive)
Cc1cccc(Nc2nc(NCCO)nc(N3CCCC3)n2)c1,inhibition,,-9.11% (inactive)
COCOc1cc(O)c(C(=O)/C=C/c2ccc(OCOC)c(OCOC)c2)c(OCOC)c1,inhibition,,4.09% (inactive)
COc1cc(/C=C/CO)cc(OC)c1O[C@@H]1O[C@H](CO)[C@@H](O)[C@H](O)[C@H]1O,inhibition,,-10.6% (inactive)
CC(C)NC(=O)NCCCCCCS(C)=O (configuration not stated),inhibition,,-13.8% (inactive)
CCCCC1=CC2=CC(=O)C(C)(OC(=O)CC)C(=O)C2=CN1CCCOC(C)C (configuration not stated),inhibition,,21.9% (inactive)
CC1=C(C)C(=O)OC(C(C)C2CCC3C4CC=C5CC(OC6OC(COC7OC(CO)C(O)C(O)C7O)C(O)C(O)C6O)CC(O)C5(C)C4CCC23C)C1 (configuration not stated),inhibition,,-13.2% (inactive)
C/C=C(/C)C(=O)O[C@@H]1c2cc3c(c4c2[C@@]2(CO4)C(=O)C(OC)=C(OC)C=C2C[C@@H](C)[C@H]1C)OCO3,inhibition,,-2.38% (inactive)
C/C=C(\C)C(=O)NCCN1C2=NC[C@H](Cc3ccc(O)cc3)N2C[C@@H]1Cc1ccc(OC)cc1,inhibition,,6.27% (inactive)
COC(=O)CCCC1=CC2=CC(=O)C(C)(OC(=O)c3cccs3)C(=O)C2=CN1CC(C)C (configuration not stated),inhibition,,6.81% (inactive)
O=C(C1=C[C@H](c2coc3ccccc3c2=O)C[C@H](OCc2ccc(CO)cc2)O1)N1CCN(Cc2ccccc2)CC1,inhibition,,13.6% (inactive)
C=CCNC(=O)c1ccc2c3n(nc2c1)-c1ccc(C)cc1CO3,inhibition,,-4.6% (inactive)
C[C@H]1CC[C@]2(O[C@@H](CCO)C[C@@H](O)[C@@H]2O)O1,inhibition,,6.2% (inactive)
C=C1C2C[C@H](O)C(C)(C)[C@@]2(O)[C@H](O)C[C@]23C[C@@](C)(O)[C@H](CC[C@H]12)[C@H]3O (some centres not stated),inhibition,,-7.47% (inactive)
CCO[C@H]1OC(C(=O)Nc2ccccc2)=C[C@@H](C2CC2)[C@@H]1CCCO,inhibition,,-2.12% (inactive)
COc1ccc(CCNC(=O)C2CC3Cn4c(nc5cc(C)c(C)cc54)C3N2C)cc1 (configuration not stated),inhibition,,5.88% (inactive)
O=C(NCc1ccccc1)C1=C[C@@H](c2ccccc2)C[C@@H](OCCCCO)O1,inhibition,,-11.4% (inactive)
COC(=O)CCCC1=CC2=C(c3ccccc3)C(=O)C(C)(OC(=O)C3CCCC3)C(=O)C2=CN1c1ccc(OC)cc1 (configuration not stated),inhibition,,6.14% (inactive)
COc1ccc2c(c1)CC[C@@H]1[C@@H]2CC[C@]2(C)C(=O)CC[C@@H]12,inhibition,,0.97% (inactive)
C#CCOCCOCCOCCNc1nc(N2CCN(C(=O)[C@H](C(C)C)n3cc(CCO)nn3)CC2)nc(N2CCN(C(=O)[C@H]([C@@H](C)CC)n3cc(CCCN=C(N)N)nn3)CC2)n1,inhibition,,9.85% (inactive)
COC(=O)Cc1c(C)c2ccc(OCC(=O)NCc3ccc4c(c3)OCO4)cc2oc1=O,inhibition,,12.6% (inactive)
CC(=O)Oc1ccc(NC(=O)CCC2CCCCC2)c(C(=O)O)c1,inhibition,,0.91% (inactive)
CC(=O)Oc1ccc2c(C)c(CC(C)O)c(=O)oc2c1 (configuration not stated),inhibition,,100% (active)
same,inhibition,[1],151%
O=C(Oc1ccccc1)Oc1ccc2c(c1)oc(=O)c1ccccc12,inhibition,,-16.4% (inactive)
O=C(Nc1cc2ccccc2oc1=O)C1CCCCC1,inhibition,,-8.93% (inactive)
CC(=O)Nc1cc2ccc(OC(C)=O)cc2oc1=O,inhibition,"above what the read-out allows, likely interference",671% (active)
C=CCC1(C(=O)N(C)Cc2ccccc2)CCN(C(=O)OC(C)(C)C)CC1,inhibition,,4.78% (inactive)
NC(=O)C[C@@H]1NC(=O)CNC(=O)c2cc([N+](=O)[O-])cc(I)c2NCCC(C(N)=O)NC1=O (some centres not stated),inhibition,,-2.76% (inactive)
O=C1c2ccccc2S(=O)(=O)c2cc(N3CCN(c4ccccn4)CC3)ccc21,inhibition,,-10.5% (inactive)
C=CCSc1nnc2c(n1)-c1cccc3cccc-2c13,inhibition,,10.4% (inactive)
COc1ccc(-c2nc3c(s2)CCc2onc(-c4ccc(Br)cc4)c2-3)cc1,inhibition,,-14.4% (inactive)
COC(C[C@@H](O)C[C@@H](O)[C@H](C)OCc1ccccc1)OC,inhibition,,1.16% (inactive)
C=CC(COCc1ccccc1)N(Cc1ccccc1)S(=O)(=O)c1ccccc1Br (configuration not stated),inhibition,,14.3% (inactive)
CC(C)C[C@H](CO)Nc1nc(N(C)c2cccc(Cl)c2)c2ncn(C(C)C)c2n1,inhibition,,4.1% (inactive)
NCCCC[C@@H]1NC(=O)[C@H](CCC(=O)O)NC(=O)c2cc([N+](=O)[O-])cc(I)c2NCC[C@@H](C(N)=O)NC1=O,inhibition,,-2.74% (inactive)
COC(C[C@@H](O)C[C@H](O)[C@H](C)OCc1ccccc1)OC,inhibition,,8.66% (inactive)
COc1cccc(NC(=S)N(CCc2c(C)[nH]c3ccccc23)Cc2ccco2)c1,inhibition,,-5.74% (inactive)
O=c1cc(-c2ccccc2)[nH]c2cc(F)ccc12,inhibition,,2.31% (inactive)
C=CCCN(Cc1ccccc1)S(=O)(=O)c1ccccc1Br,inhibition,,17.6% (inactive)
COc1ccccc1-c1nnc(SCC(=O)N2CC(C)CC(C)C2)o1 (configuration not stated),inhibition,,-13.8% (inactive)
COc1ccccc1-c1nc(C#N)c(N2CCC(C(N)=O)CC2)o1,inhibition,,31.8% (active)
same,inhibition,[1],33.6%
CC1CCN(c2oc(-c3ccccc3F)nc2C#N)CC1,inhibition,,19.3% (inactive)
O=C(NC1CC1)C1=C[C@H](c2coc3ccccc3c2=O)C[C@H](OCCCCO)O1,inhibition,,-32.1% (inactive)
O=C(C1=C[C@H](C2CC2)C[C@H](OCc2ccc(CO)cc2)O1)N1CCN(Cc2ccccc2)CC1,inhibition,,2.28% (inactive)
CC(C)(C)CN1C(=O)C(=O)NC[C@H]1Cc1cccc2ccccc12,inhibition,,-1.48% (inactive)
CCO[C@@H]1OC(C(N)=O)=C[C@H](c2ccc(Br)cc2)[C@H]1CCCO,inhibition,,3.81% (inactive)
COC(C[C@@H]1O[C@@H]1C(=O)[C@H](C)OCc1ccccc1)OC,inhibition,,-11.7% (inactive)
NC(=O)c1sc2nc3c(c(-c4ccccc4)c2c1N)CCC3,inhibition,,-14.4% (inactive)
C#CCNC(=O)[C@H](Cc1ccc(C(=O)c2ccccc2)cc1)NC(=O)OC(C)(C)C,inhibition,,-13.5% (inactive)
NC(=O)C1=C[C@H](c2csc3ccccc23)C[C@H](OCc2ccc(CO)cc2)O1,inhibition,,-63% (inactive)

# From PubChem BioAssay AID1532 (PCMD, 2009)
